# Reference: PubChem BioAssay (NCI)
# This is part of a sample that, as a whole, favours compounds with a hit. Of some 79,000 tested, about 15% had one in any assay. Values without a mark were called inactive. Active and inactive are the calls of the source. Rule as the data show it: active = growth inhibition above about 70%; inactive = the rest.
# Test: NCI Yeast Anticancer Drug Screen. Data for the sgs1 mgt1 strain (AID 161);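 also: 0% = growth of cultures given vehicle only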
# Settings: S. cerevisiae sgs1 mgt1 strain, hits give high values
# Method: Growth inhibition of yeast strains with defined genetic alterations is measured as a screen for potential anti-cancer activity. Selected strains with alterations in DNA damage repair or cell cycle control were exposed to compounds and growth inhibition was measured relative to vehicle treated controls. The strain used in this assay is sgs1 mgt1
# [1] = at 5.0 µM (retest, dose inferred, filed as 0.5)
# [2] = at 50.0 µM (retest, dose inferred, filed as 5.0)
Structure (SMILES),growth inhibition [1],growth inhibition [2],growth inhibition (at 50.0 µM)
CC(O)C(NC(=O)OCc1ccccc1)C(=O)OC(c1ccccc1)c1ccccc1 (configuration not stated),-23%,98% (active),97.5% (active)
CCOC1(OCC)C(C)C(c2ccccc2)C(c2ccccc2)C1C (configuration not stated),-8%,13%,8.1%
CCCCCCSc1nc2ccc(N=Cc3ccccc3O)cc2s1,93% (active),88% (active),70.3% (active)
C/C(=N\O)c1ccc2cc(Br)c3ccccc3c2c1,-1%,98% (active),98% (active)
COc1ccc(OC)c(/C=C2/C(=O)ON=C2C)c1,1%,27%,70% (active)
C/C(=N\NC(=S)N1CCN(c2ccccc2)CC1)c1nccs1,33%,99% (active),91.1% (active)
CC(=O)SCC(=O)Nc1ccc(Cl)cc1,-4%,85% (active),91.1% (active)
Oc1ccc(O)c(C2CCCCC2)c1,46%,99% (active),78.2% (active)
O=C(O)c1cc2ccc(Cl)cc2c2c1C(=O)c1cc(Cl)ccc1-2,-2%,35%,82.5% (active)
CCN1/C(=C\c2cc(C)nc(-c3ccccc3)[n+]2C)C=Cc2ccccc21,27%,99% (active),98.7% (active)
CCCCCCCC(=O)O[C@H]1[C@H]2[C@@H](CC1(C)C)C(=O)[C@]13O[C@H]1C(=O)[C@]1(CO1)[C@]23C,65%,98% (active),92.7% (active)
O=C(O)CCn1c2ccccc2c2ccccc21,-1%,68%,40.5%
CC(C)(C)/C=N/NS(=O)(=O)c1ccccc1,-44%,-62%,2.5%
COc1ccc([N+](=O)[O-])cc1Nc1c2ccccc2nc2ccccc12,0%,58%,49%
